An excerpt weighted towards active compounds, which were near 1.8% of everything screened.
GLP-1R agonist: agonists of human GLP-1 receptor; HEK293 GLP-1R CRE-luciferase, luminescence, 4-6 h; cells express a hypersensitive GLP-1R form; hit rate 0.007% among 380,000; Potency, µM (top dose mostly 45.6 µM), actives largely listed as activators; AID 624172
PTHR1 agonist: agonists of human PTHR1 parathyroid hormone receptor; HEK293 GP2 PTHR1 cells, GloSensor cAMP luminescence, 1 h; Potency, µM (series often up to 115 µM), most hits filed as activators; Q03431; hit rate 0.075% among 410,000; AID 743266; also: nearly all actives have a fitted effect of over 55% in size
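HEK-293-derived GP2 cells expressing PTHR1 and a GloSensor cAMP reporter, 3,000/well, plated overnight, given luciferin plus IBMX (each 0.5 mM as added) for 1 h at 37 °C, then compound for 1 h at 37 °C. Luminescence was read after 15 min at room temperature.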
GCN5L2 inh: blocks human GCN5L2 histone acetyltransferase; GCN5L2 HAT assay, ThioGlo1 CoA-SH fluorescence; Potency, µM (highest dose often 58.9 µM), actives largely listed as inhibitors; hit rate 0.21% among 390,000; AID 504327
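Titration-based screen in which CoA formation is detected via maleimide probe ThioGlo1 (50uM) turning fluorescent on thiol reaction; substrates H3(1-25) 75uM and acetyl-CoA 70uM, GCN5L2 20nM, 20 min incubation at room temperature.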
RGS4 inhibitor: inhibitors of human regulator of G protein signaling 4 | P49798 | Transcreener GDP fluorescence polarization, RGS4-accelerated GTP hydrolysis | Potency, µM (top dose mostly 114 µM), usual class: inhibitors | hit rate 0.039% among 390,000 | AID 504845; also: nearly all actives have a fitted effect of over 75% in size
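MLSMR compounds (23 nl, pin-transferred) preincubated 10 min at room temperature with a 500nM (2x) first reagent, then RGS4 at 900nM (2x) plus Transcreener GDP mix added; fluorescence polarization (620/688 nm) read before and after 90 min at 30 °C.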
GLP1R inv ag: acts as inverse agonist at human GLP-1 receptor; P43220; HEK293 GLP-1R CRE-luciferase, luminescence, 24 h; GLP-1R form is constitutively active; Potency, µM (top dose mostly 38.3 µM), usual class: inhibitors; hit rate 1.6% among 410,000; also: nearly all actives have a fitted effect of over 55% in size
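HEK293 cells stably co-expressing a cAMP-responsive luciferase reporter and constitutively active GLP-1R were seeded, incubated 12 h, then exposed to compounds for 24 h at 37 C. Luminescence was read 12 min after detection reagent; inverse agonists lower signal.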
HEK293 tox: cytotoxicity counter-screen for GLP-1 receptor inverse agonists; HEK293 cAMP-luciferase reporter cells, luminescence, 24 h; Potency, µM (doses to about 38.3 µM), actives largely listed as inhibitors; hit rate 0.13% among 410,000;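 also: loss of luciferase light is scored as toxicity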
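A 23 nL compound transfer followed 12 hours of cell culture at 37 deg C; exposure then lasted 24 hr. Luciferase assay detection reagent was dispensed and plates read for luminescence after a 12 min room-temperature wait.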
Hits are given with their value; i = inactive; ? = inconclusive; nt = no result given; [ ] = remark or other dose. Calls follow the shape of the dose curve; as a rule, active = well fitted curve in the direction sought with a large enough effect; inconclusive = small, poorly fitted or top-dose-only effect, or another doubt; inactive = no such curve, though single readings can be large; an effect the other way counts as inactive or inconclusive.

SMILES | GLP-1R agonist | PTHR1 agonist | GCN5L2 inh | RGS4 inhibitor | GLP1R inv ag | HEK293 tox
CN(c1ccccc1)c1ccc(/C=N/NC(=O)CC#N)cc1 | i | i | i | i | ? | i
O=C(/C=N/O)Nc1ccc2sc3ccccc3c2c1 | i | i | i | i | i | i
Cc1nn(C(C)C(=O)NCCCN2CCCCC2C)c(=O)c2c1sc1ccccc12 (stereo not given) | i | i | i | i | i | i
Cc1ccc(-c2cc(C(=O)N3CC(C)OC(C)C3)c3ccccc3n2)o1 (stereo not given) | i | i | 22µM | i | i | i
Cc1cccc(-n2c(SCc3ccc([N+](=O)[O-])cc3)nnc2-c2c[nH]c3ccccc23)c1 | i | i | i | i | 3.2µM | i
Oc1ccc(CN2CCC(Cc3ccccc3)CC2)c2cccnc12 | i | i | i | i | ? | ?
Cc1nc(-c2ccc(S(=O)(=O)NCc3cccnc3)s2)cs1 | i | i | i | i | i | i
Cc1ccc(C(=O)c2c(C)oc3c2C(=O)C(=O)c2ccccc2-3)cc1 | i | i | i | ? | ? | 5µM
Cc1ccc(C)n1Cc1ccc(C(=O)O)cc1 | i | i | 16µM | i | i | i
CC(NCC(=O)Nc1ccccc1C(=O)NC1CC1)c1cccs1 (stereo not given) | i | i | i | i | i | i
O=C(Nc1ccncc1)Nc1cccc(C(F)(F)F)c1 | i | i | i | i | 10µM | i
COc1ccc(CC(=O)Nc2nc(-c3ccc(F)c(F)c3)cs2)cc1 | i | i | i | i | 11µM | i
O=[N+]([O-])c1ccc(C=NNc2ccccc2)cc1 | i | i | nt | i | 5µM | i
O=C1Nc2ccc(I)cc2/C1=C/c1cc(Br)c(O)c(Br)c1 | nt | nt | 22.4µM | 9.47µM | nt | nt
CCCCN(C)C(=O)Cn1c(SCC(=O)Nc2ccc(C)c(C)c2)nc2ccccc21 | nt | i | i | i | i | i
CC(=O)OCC(NC(=O)C(CCCCNC(=O)OCc1ccccc1)NC(=O)OC(C)(C)C)C1OC(n2cc(C)c(=O)[nH]c2=O)C(OC(C)=O)C1OC(C)=O (stereo not given) | nt | nt | nt | i | nt | nt
COc1ccccc1CN1C2CCCC1CC(NC(=O)/C=C/c1ccccc1)C2 (stereo not given) | i | i | i | i | 10µM | ?
COc1ccc(N2CCN(C(CNC(=O)C(=O)NCCc3ccccc3)c3cccnc3)CC2)cc1 (stereo not given) | nt | i | i | i | i | i
Cc1cccc(N2CCN(C(=O)c3ccc4c(c3)NC(=O)C(CSCc3cccc(F)c3)N4)CC2C)c1 (stereo not given) | i | i | 14µM | ? | i | ?
Cc1ccc(C(C)C)c(OCC(O)CN2CCc3ccccc3C2)c1 (stereo not given) | i | i | i | i | ? | ?
COc1ccc(N/N=C(\C#N)C(=N)SCc2ccccc2)cc1 | i | i | i | i | 0.28µM | ?
CCc1cccc(OCC(=O)Nc2ccc(C)c(S(=O)(=O)N3CCCCCC3)c2)c1 | i | i | i | i | 5µM | i
O=[N+]([O-])c1ccc(SNc2ccccc2)c([N+](=O)[O-])c1 | i | i | nt | i | 11µM | ?
O=C(Nc1ccc(C(=O)OCc2cc(=O)n3c4c(sc3n2)CCCC4)cc1)c1ccc(Cl)cc1 | nt | i | i | i | i | i
COC(=O)c1ccc(NC(=S)NC2CC(C)(C)NC(C)(C)C2)cc1 | i | i | i | i | 8.9µM | i
SMILES | GLP-1R agonist | PTHR1 agonist | GCN5L2 inh | RGS4 inhibitor | GLP1R inv ag | HEK293 tox
COC(=O)c1ccc(NC(=S)NC2CCc3ccccc32)cc1 (stereo not given) | i | i | i | i | 10µM | ?
S=c1nc(-c2cc(Cl)ccc2Cl)[nH][nH]1 | i | i | 3.5µM | ? | i | i
CC(=O)N[C@H]1[C@H](O[C@@H]2c3ccc(c(Cl)c3)Oc3cc4cc(c3O[C@@H]3O[C@H](CO)[C@@H](O)[C@H](O)C3C)Oc3ccc(cc3Cl)C[C@H]3NC(=O)[C@@H](N)c5ccc(O)c(c5)Oc5cc(O)cc(c5)[C@H](NC3=O)C(=O)N[C@H]4C(=O)N[C@H]3C(=O)N[C@@H]2C(=O)N[C@@H](C(=O)O)c2cc(O)cc(O[C@H]4O[C@H](CO)[C@@H](O)C(O)[C@@H]4O)c2-c2cc3ccc2O)O[C@H](CO)[C@@H](O)[C@@H]1O (stereo not given in full) | i | nt | i | nt | nt | nt
COc1ccccc1C(CNC(=O)CCNS(=O)(=O)c1ccc(Br)cc1)N1CCCC1 (stereo not given) | i | i | nt | i | 10µM | i
CCC(C)NS(=O)(=O)c1ccc(NC(=O)C(Sc2ccccc2)c2ccccc2)cc1 (stereo not given) | i | i | i | i | ? | i[1.53 µM]
COc1ccc(Cl)cc1NC(=O)CN(C)CC(=O)Nc1ccc(C)cc1Br | i | i | i | i | 7.9µM | i
CNCC(=O)NC(CCCN=C(N)N)C(=O)NC(C(=O)NC(Cc1ccc(O)cc1)C(=O)NC(C(=O)NC(Cc1cnc[nH]1)C(=O)N1CCCC1C(=O)NC(C)C(=O)O)C(C)C)C(C)C (stereo not given) | i | nt | i | nt | nt | nt
Cc1ccc(/C=C2/SC(=S)N(CCCC(=O)Nc3ccc(O)cc3)C2=O)cc1 | i | i | i | i | ? | i
O=C1[C@H]2[C@@H](c3ccc(F)cc3)N3C(=O)N(c4cccc(Cl)c4)C(=O)[C@@]3(Cc3ccccc3)[C@H]2C(=O)N1C1CCCCC1 | i | i | i | i | 5.6µM | i
COc1ccc(C(CNC(=O)c2ccc(OCc3ccccc3)cc2)N2CCOCC2)cc1 (stereo not given) | i | i | i | i | ? | i
Cn1c(Cl)cnc1C1CC(=O)c2cc(Cl)ccc2O1 (stereo not given) | i | i | i | ? | 3.55µM | 7.94µM
Cc1cc(=O)c2c(=O)[nH][nH]c2[nH]1 | i | i | nt | nt | i | i
COc1cc(/C=C/C(=O)c2ccc(C)c([N+](=O)[O-])c2)cc(OC)c1O | i | i | i | i | 10µM | i
Cc1cc(C)nc(OC(C(=O)O)C(OCCc2ccccc2)(c2ccc(F)cc2)c2ccc(F)cc2)n1 (stereo not given) | i | i | i | i | 10µM | i
CCc1ccc(CSc2nccn2-c2ccccc2)cc1 | i | i | i | i | 6.31µM | i
O=C(c1ccc(-c2ccccc2Cl)o1)N1CCCCCCC1 | ? | i | nt | i | 5.6µM | i
CCN(CC(=O)Nc1ccc(NC(C)=O)cc1)C(=O)c1ccc(Sc2nncn2C)c([N+](=O)[O-])c1 | i | i | nt | nt | i | i
CN(Cc1ccccc1)C(=O)C(=O)Nc1ccc2nc3n(c(=O)c2c1)CCCCC3 | nt | i | i | i | i | i
Cc1[nH]n(-c2ccccc2)c(=S)c1C=Nc1cccc([N+](=O)[O-])c1 | i | i | 10µM | i | i | ?
N#C/C(=C/c1ccc(O)c(O)c1)C(=O)OC/C=C/c1ccccc1 | nt | nt | 14µM | i | nt | nt
O[C@H]1CN(CC2CCCCC2)[C@@H](c2ccc(Cl)cc2)C[C@@H]1n1cc(-c2ccc(F)cc2)nn1 | i | i | nt | nt | i | i

Assay outcomes as filed in PubChem BioAssay.
